The values below come from ChEMBL document CHEMBL1201862, “PubChem BioAssay data set” (2004).

Screen size: about 56,000 sequences; about 5,400 (9.6%) were called active. Cut-off read from the data, not from the text of the source: active = GI50 up to about 1.1 µM and inactive = higher. Shown is part of a subset that was picked to be rich in actives. Results with a measured potency or affinity are listed apart.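 Interpolation was linear, between the two tested concentrations surrounding the appropriate level; five concentrations were tested over 48 hours in 96-well plates. The concentration for 50% growth inhibition is given as GI50.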

In this test the test system is K562. Briefly: NCI tumour cell line growth inhibition, 48 h.
In turn, “[Bis(aminomethyl)pentamethylenesilane]dichloropaltinum(II), CHEMBL2146202” came in with a GI50 of 3.47 µM.

In turn, “[Bis(aminomethyl)tetramethylenesilane]dichloropaltinum(II), CHEMBL2146205” gave a GI50 of 10.2 µM.

On to “[Bis(aminomethyl)tetramethylenesilane]tetrachloropaltinum(IV), CHEMBL2146189”, for which the GI50 stood at 2.57 µM.

The substance “cis-Bis[[(trimethylsilyl)methyl]amino]tetrachloroplatinum(IV), CHEMBL2146191” showed a GI50 of 2.92 µM.

In turn, “[Bis(aminomethyl)dimethylsilane]tetrachloroplatinum(IV), CHEMBL2146190” returned a GI50 of 3.78 µM.

With “[Bis(aminomethyl)pentamethylenesilane]tetrachloropaltinum(IV), CHEMBL2146204”, the GI50 stood at 1.79 µM.

“[Bis(aminomethyl)diethylsilane]tetrachloroplatinum(IV), CHEMBL2146203”: the GI50 stood at 0.916 µM.

Consider “[Bis(aminomethyl)ethylmethylsilane]tetrachloroplatinum(IV), CHEMBL2146192”, for which the GI50 was 1.69 µM.

As to CISPLATIN, CHEMBL11359, the GI50 stood at 5.56 µM.

“[Bis(aminomethyl)dimethylsilane]dichloroplatinum (II), CHEMBL2146201” yielded a GI50 of 16.5 µM.

The substance CHLOROTRIPHENYLSTANNANE, CHEMBL515580 yielded a GI50 of 0.0256 µM.

Substance “mu-(1,7-nanodiamine-N,N')bis-(cis-aminedichloroplatimum (II)), CHEMBL2146215” had a GI50 of 30.7 µM.
